Screen size: about 39,000 compounds; about 3,300 (8.5%) were called active. Only a selection was taken, and actives are over-represented in it overall.

For this assay, the system named is HepG2. Put plainly: cytotoxicity call (relative viability < 0.9). The conditions noted are these: 10 µM.
Take `C[C@@H]1CCCCO[C@@H](CN(C)Cc2ccc3c(c2)OCO3)[C@H](C)CN([C@H](C)CO)C(=O)c2cc(NC(=O)c3ccccc3)ccc2O1`: the cytotoxicity call was “inactive”.

Turning to `Cc1noc(C)c1NC(=O)N(C)C[C@@H]1Oc2cc(C#CCN(C)C)ccc2S(=O)(=O)N([C@@H](C)CO)C[C@@H]1C`, the cytotoxicity call is “inactive”.

As for `CN(CCN)C1CCCCC1`, the cytotoxicity call is “inactive”.

On to `CCOC(=O)c1cn[nH]c1`, for which the cytotoxicity call was “inactive”.

Turning to `C[C@@H]1CN([C@@H](C)CO)C(=O)c2cc(NS(=O)(=O)c3ccccc3)ccc2O[C@@H](C)CCCCO[C@H]1CN(C)Cc1ccc(C(F)(F)F)cc1`, the cytotoxicity call was “inactive”. Turning to `CC(C)Cc1ccc([C@@H](C)c2nc(-c3cccs3)no2)cc1`, the cytotoxicity call was “inactive”.

In the case of `C/C=C/C(=O)N1CCC=CC1=O`, the cytotoxicity call was “inactive”. As for `O=C(N[C@H]1CCS(=O)(=O)C1)N1CCCCC1`, the entry is “inactive”. The value for `C/C1=C2/[N]([Co+][OH])[C@H]([C@H](CC(N)=O)[C@@]2(C)CCC(=O)NC[C@@H](C)OP(=O)(O)O[C@H]2[C@@H](O)[C@@H](n3cnc4cc(C)c(C)cc43)O[C@@H]2CO)[C@]2(C)N=C(/C(C)=C3N=C(/C=C4N=C1[C@@H](CCC(N)=O)C/4(C)C)[C@@H](CCC(N)=O)[C@]\3(C)CC(N)=O)[C@@H](CCC(N)=O)[C@]2(C)CC(N)=O` was “active”; that for `C[C@H](CO)N1C[C@H](C)[C@H](CN(C)Cc2ccccc2)Oc2c(NS(=O)(=O)c3cn(C)cn3)cccc2C1=O` was “inactive”. As for `CC1(C)S[C@H]2[C@@H](NC(=O)[C@@H](N)c3ccccc3)C(=O)N2[C@@H]1C(=O)O`, the entry is “active”; as for `C[C@@H]1CN([C@@H](C)CO)C(=O)c2c(c3ccccc3n2C)-c2ccccc2CO[C@H]1CN(C)Cc1ccccc1C(F)(F)F`, “inactive”.

Turning to `CC1OC(OC2C(O)CC(OC3C(O)CC(OC4CCC5(C)C(CCC6C5CCC5(C)C(C7=CC(=O)OC7)CCC65O)C4)OC3C)OC2C)CC(O)C1O` (stereo not drawn), the cytotoxicity call was “active”. `COc1ccc(CN(C)C[C@H]2OCCCC[C@@H](C)Oc3ccc(NC(=O)Nc4ccc(F)cc4)cc3C(=O)N([C@H](C)CO)C[C@H]2C)cc1`: the cytotoxicity call is “active”. The value for `CC(C)(O)C#Cc1cccc(-c2nc(C(=O)NCCCN3CCOCC3)cc3c2[C@@H](CCO)N(S(=O)C(C)(C)C)C3)c1` (stereo partly drawn) was “inactive”; that for `C[C@@H]1CN([C@@H](C)CO)C(=O)c2cc(NC(=O)Nc3ccc(F)cc3)ccc2O[C@@H](C)CCCCO[C@H]1CN(C)Cc1ccc(C(F)(F)F)cc1` was “active”. As to `C[C@@H]1CN([C@H](C)CO)C(=O)c2cc(NC(=O)NC3CCCCC3)ccc2O[C@@H](C)CCCCO[C@H]1CN(C)Cc1ccc2c(c1)OCO2`, the cytotoxicity call was “inactive”.

Turning to `C[C@H](CO)N1C[C@H](C)[C@H](CN(C)S(=O)(=O)c2cn(C)cn2)Oc2ccc(NC(=O)Nc3ccc4c(c3)OCO4)cc2C1=O`, the cytotoxicity call is “inactive”. Consider `C[C@H]1CN([C@@H](C)CO)C(=O)c2cc(NS(=O)(=O)c3ccc(Cl)cc3)ccc2O[C@@H]1CN(C)Cc1ccc(-c2ccccc2)cc1`, for which the cytotoxicity call was “inactive”. The value for `C[C@H](CO)N1C[C@H](C)[C@@H](CN(C)S(=O)(=O)c2cn(C)cn2)OCc2ccccc2-c2c(n(C)c3ccccc23)C1=O` was “inactive”; that for `Cc1noc(C)c1S(=O)(=O)Nc1ccc2c(c1)CC(=O)N([C@H](C)CO)C[C@@H](C)[C@H](CN(C)S(=O)(=O)c1ccc(F)cc1)O2` was “inactive”. In the case of `Nc1c[nH]ccc1=O`, the cytotoxicity call is “inactive”. The value for `C[C@@H]1CCCCO[C@H](CN(C)C(=O)Nc2ccccc2)[C@@H](C)CN([C@H](C)CO)C(=O)c2cc(NC(=O)CCC(F)(F)F)ccc2O1` was “inactive”; that for `C[C@@H]1CN([C@@H](C)CO)C(=O)Cc2cc(NS(C)(=O)=O)ccc2O[C@H]1CN(C)C(=O)Nc1ccc(F)cc1` was “inactive”; that for `C[C@H](CO)N1C[C@H](C)[C@@H](CN(C)S(=O)(=O)c2ccccc2)Oc2ccc(NC(=O)Nc3cccc4ccccc34)cc2C1=O` was “inactive”.

Consider `COC(=O)[C@@H](N)Cc1ccc(-n2cc(CCC(=O)NO)nn2)cc1`, for which the cytotoxicity call was “active”. The value for `C[C@H](CO)N1C[C@H](C)[C@@H](CN(C)S(=O)(=O)c2ccc(Cl)cc2)OCCCC[C@H](C)Oc2ccc(NS(=O)(=O)c3ccc(Cl)cc3)cc2C1=O` was “inactive”; that for `C[C@@H]1CN([C@H](C)CO)C(=O)c2cccc(NC(=O)CCCCCC(=O)Nc3ccccc3N)c2O[C@H]1CN(C)CC1CCCCC1` was “active”; that for `COc1ccc(NC(=O)Nc2ccc3c(c2)CC(=O)N([C@H](C)CO)C[C@@H](C)[C@H](CN(C)Cc2ccc(Cl)c(Cl)c2)O3)cc1` was “active”. Regarding `CN1CCN(C(c2ccccc2)c2ccccc2)CC1`, the cytotoxicity call is “inactive”. On to `C[C@H](CO)N1C[C@H](C)[C@@H](CN(C)Cc2ccc(Cl)c(Cl)c2)OCCCC[C@H](C)Oc2ccc(NS(=O)(=O)c3ccc(F)cc3)cc2C1=O`, for which the cytotoxicity call is “inactive”. For `O=C(NCCO[N+](=O)[O-])c1cccnc1` [listing 1 of 2 here], the cytotoxicity call is “active”. The value for `O=C(NCCO[N+](=O)[O-])c1cccnc1` [listing 2 of 2 here] was “inactive”; that for `C[C@@H]1CN([C@@H](C)CO)C(=O)c2cc(NC(=O)Cc3cn(C)c4ccccc34)ccc2O[C@@H]1CN(C)S(=O)(=O)c1cn(C)cn1` was “inactive”.

Regarding `COc1ccc([Si](C)(C)[C@@H]2[C@@H](CCO)O[C@]3(C(=O)N(Cc4ccccc4)c4ccc(N5CCCCC5=O)cc43)[C@H]2C)cc1`, the cytotoxicity call was “inactive”. As for `C=CCn1c(N2CCN(c3ccc(OC)cc3)CC2)nc2c1c(=O)n(C)c(=O)n2C`, the entry is “inactive”; as for `CCCC/C=C/[C@H]([C@@H](O)Cc1ccccc1)N(CC#Cc1ccccc1)Cc1ccccc1Br`, “inactive”. For `COc1ccc(NC(=O)Nc2ccc3c(c2)C(=O)N([C@@H](C)CO)C[C@@H](C)[C@H](CN(C)C(=O)Cc2ccccc2)OCCCC[C@@H](C)O3)cc1`, the cytotoxicity call is “inactive”. The value for `C[C@H]1CCCCO[C@H](CN(C)Cc2ccc(C(=O)O)cc2)[C@@H](C)CN([C@@H](C)CO)C(=O)c2cc(NS(=O)(=O)c3ccc(F)cc3)ccc2O1` was “inactive”; that for `O=C(C[C@H]1CC[C@H]2[C@@H](COC[C@@H](O)CN2S(=O)(=O)c2ccc(F)cc2)O1)N[C@H]1CCN(Cc2ccccc2)C1` was “inactive”.

In the case of `COc1ccc(C#Cc2cccc(-c3nc(C(=O)N4CCN(Cc5ccccc5)CC4)cc4c3[C@@H](CCO)N(S(=O)C(C)(C)C)C4)c2)cc1OC` (stereo partly drawn), the cytotoxicity call was “inactive”. The value for `COc1ccc(S(=O)(=O)Nc2ccc3c(c2)CC(=O)N([C@H](C)CO)C[C@H](C)[C@H](CN(C)Cc2ccc(Cl)c(Cl)c2)O3)cc1` was “active”; that for `COc1ccc(S(=O)(=O)N(C)C[C@H]2Oc3ccc(N(C)C)cc3C(=O)N([C@@H](C)CO)C[C@H]2C)cc1` was “inactive”; that for `C[C@@H]1CN([C@H](C)CO)C(=O)Cc2cc(NC(=O)CCC(F)(F)F)ccc2O[C@H]1CN(C)C(=O)Nc1ccc(C(F)(F)F)cc1` was “inactive”. The value for `N[C@@H](Cc1ccc(Cl)cc1)C(=O)O` was “inactive”. As for `C[C@H](CO)N1C[C@H](C)[C@H](CN(C)S(=O)(=O)c2cccs2)Oc2c(NC(=O)c3ccncc3)cccc2C1=O`, the entry is “inactive”; as for `C[C@@H]1CN([C@H](C)CO)C(=O)c2cc(NC(=O)Nc3ccc(F)cc3)ccc2O[C@@H](C)CCCCO[C@@H]1CN(C)Cc1ccc(Cl)c(Cl)c1`, “inactive”.

Regarding `CC1(C)CCC2(C(=O)O)CCC3(C)C(=CCC4C5(C)CCC(O)C(C)(CO)C5CCC43C)C2C1` (stereo not drawn), the cytotoxicity call is “inactive”. `Cc1ccc(S(=O)(=O)Nc2cccc3c2O[C@@H](CN(C)S(=O)(=O)c2ccccc2)[C@H](C)CN([C@H](C)CO)C3=O)cc1`: the cytotoxicity call was “inactive”. Regarding `O=C(C[C@H]1CC[C@@H]2[C@H](COC[C@@H](O)CN2CC2CCOCC2)O1)N1CCOCC1`, the cytotoxicity call was “inactive”. As for `C[C@@H]1CN([C@H](C)CO)C(=O)c2cc(-c3cncnc3)cnc2O[C@H]1CN(C)C(=O)Nc1ccc2c(c1)OCO2`, the cytotoxicity call was “inactive”.

For `C[C@@H]1CN([C@@H](C)CO)C(=O)c2cc(NC(=O)Nc3cccc4ccccc34)ccc2O[C@@H](C)CCCCO[C@H]1CN(C)C(=O)Nc1cccc2ccccc12`, the cytotoxicity call was “inactive”.

Consider `C[C@H]1CN([C@@H](C)CO)C(=O)c2cc(C#CCN(C)C)cnc2O[C@@H]1CN(C)C(=O)CCN1CCCCC1`, for which the cytotoxicity call was “inactive”. Consider `C[C@@H]1CCCCO[C@@H](CN(C)CC2CCCCC2)[C@H](C)CN([C@@H](C)CO)C(=O)c2cc(NS(=O)(=O)c3ccc(F)cc3)ccc2O1`, for which the cytotoxicity call was “active”. Turning to `Cc1ccc(S(=O)(=O)N(C)C[C@@H]2Oc3ccc(NS(=O)(=O)c4cn(C)cn4)cc3CC(=O)N([C@H](C)CO)C[C@H]2C)cc1`, the cytotoxicity call is “inactive”. As for `CSc1ccc(-c2nnn(CC(N)=O)n2)cc1`, the cytotoxicity call is “inactive”. The value for `C=CC[C@H](CC(=O)NCCO)C(=O)N[C@@H](COC(=O)[C@@H](CC=C)CC(=O)OC(C)(C)C)Cc1ccccc1` was “inactive”. As for `C[C@H](O)C#Cc1ccc2c(c1)O[C@@H](CN(C)C(=O)Nc1ccccc1)[C@@H](C)CN([C@@H](C)CO)S2(=O)=O`, the entry is “inactive”; as for `C[C@@H]1CN([C@@H](C)CO)C(=O)Cc2cc(NC(=O)Nc3cccc4ccccc34)ccc2O[C@H]1CN(C)Cc1ccncc1`, “inactive”. With `C[C@H]1CN([C@@H](C)CO)C(=O)c2cc(NC(=O)CCC(F)(F)F)ccc2O[C@@H]1CN(C)Cc1ccc(C(F)(F)F)cc1`, the cytotoxicity call was “inactive”. Take `Cc1noc(C)c1NC(=O)Nc1ccc2c(c1)C(=O)N([C@H](C)CO)C[C@H](C)[C@@H](CN(C)C(=O)Nc1c(C)noc1C)OCCCC[C@H](C)O2`: the cytotoxicity call was “inactive”. The value for `C[C@@H]1CCCCO[C@@H](CN(C)S(=O)(=O)c2cn(C)cn2)[C@H](C)CN([C@H](C)CO)C(=O)c2cc(N(C)C)ccc2O1` was “inactive”.

`COc1ccc(CN(C)C[C@H]2Oc3c(NS(=O)(=O)c4cn(C)cn4)cccc3C(=O)N([C@H](C)CO)C[C@@H]2C)cc1`: the cytotoxicity call is “inactive”.

The values are drawn from the antibiotic and cytotoxicity screens of Wong et al. (2023).
